The values below come from the supplement of paper PMC6897291.

SMILES strings stand for the structures.

The test system of experiment [1] is U-2932. Put plainly: growth inhibition by drug plus 177Lu-lilotomab satetraxetan (1 - RLU/untreated control) (fraction); higher = stronger inhibition. The following applies: 177Lu-lilotomab satetraxetan 1 ug/ml. The essentials:
(§1)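 With or without 18 h pretreatment by a radiolabelled anti-CD37 antibody conjugate (~600 MBq/mg; 0.5 µg/ml RIVA, 1 µg/ml U-2932), RIVA and U-2932 cells were washed and plated at 3,000 cells/well. Pre-printed compound doses were 10/100 nM for RIVA and 10/1,000 nM for U-2932. Growth inhibition uses RealTime-Glo RLU relative to the untreated no-drug wells. The calculation is 1 − RLU/mean of 48 such wells per plate, with reads daily from day 3 after 1 h at 37°C.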

Experiment [2] relates to RIVA. The experiment is described as above. The following applies: 177Lu-lilotomab satetraxetan 0.5 ug/ml. The essentials: as §1

In the case of `Cn1cc(C2=C(c3cn(C4CCN(Cc5ccccn5)CC4)c4ccccc34)C(=O)NC2=O)c2ccccc21`, the “growth inhibition by drug plus 177Lu-lilotomab satetraxetan” value (“growth inhibition” for short) in experiment [1] (10 nM, time (day): 3) was -0.0756; in experiment [1] (10 nM, time (day): 4), -0.00933; in experiment [1] (10 nM, time (day): 5) it was 0.0275; in experiment [1] (10 nM, time (day): 6) it was 0.128; in experiment [1] (1000 nM, time (day): 3) it was -0.0807; in experiment [1] (1000 nM, time (day): 4) it was -0.0188. Moreover, the “growth inhibition” value was found to be 0.0211 in experiment [1] (1000 nM, time (day): 5); 0.21 in experiment [1] (1000 nM, time (day): 6); 0.515 in experiment [2] (10 nM, time (day): 3); 0.546 in experiment [2] (10 nM, time (day): 4); 0.557 in experiment [2] (10 nM, time (day): 5); 0.564 in experiment [2] (10 nM, time (day): 6). Further, the “growth inhibition” value in experiment [2] (100 nM, time (day): 3) was found to be 0.356; in experiment [2] (100 nM, time (day): 4), 0.435; in experiment [2] (100 nM, time (day): 5), 0.443; in experiment [2] (100 nM, time (day): 6), 0.436.
Regarding `CCC1(c2ccc(N)cc2)CCC(=O)NC1=O` (stereo not given) [Aminoglutethimide (Cytadren)], the “growth inhibition” value in experiment [1] (10 nM, time (day): 3) was -0.0302; in experiment [1] (10 nM, time (day): 4), 0.0116; in experiment [1] (10 nM, time (day): 5), 0.0252; in experiment [1] (10 nM, time (day): 6), 0.0218; in experiment [1] (1000 nM, time (day): 3), -0.00688; in experiment [1] (1000 nM, time (day): 4), 0.0339. For the same compound, the “growth inhibition” value in experiment [1] (1000 nM, time (day): 5) is 0.0642; in experiment [1] (1000 nM, time (day): 6) it was 0.126.
As to `Cc1ccccc1-n1c(Cn2cnc3c(N)ncnc32)nc2cccc(C)c2c1=O`, the “growth inhibition” value in experiment [1] (10 nM, time (day): 3) is -0.00529; in experiment [1] (10 nM, time (day): 4), 0.0455; in experiment [1] (10 nM, time (day): 5), 0.107; in experiment [1] (10 nM, time (day): 6) it was 0.209; in experiment [1] (1000 nM, time (day): 3) it was 0.0591; in experiment [1] (1000 nM, time (day): 4), 0.0697. The “growth inhibition” value was found to be 0.0914 in experiment [1] (1000 nM, time (day): 5) and 0.26 in experiment [1] (1000 nM, time (day): 6).
Consider `N.N.[Cl][Pt][Cl]` [Cisplatin], for which the “growth inhibition” value is 0.000302 in experiment [1] (10 nM, time (day): 3); 0.0521 in experiment [1] (10 nM, time (day): 4); 0.0625 in experiment [1] (10 nM, time (day): 5); 0.172 in experiment [1] (10 nM, time (day): 6); -0.00976 in experiment [1] (1000 nM, time (day): 3); 0.0376 in experiment [1] (1000 nM, time (day): 4). For the same compound, the “growth inhibition” value in experiment [1] (1000 nM, time (day): 5) was 0.065; in experiment [1] (1000 nM, time (day): 6), 0.206.
For `O=C(O)c1nn(Cc2ccc(Cl)cc2Cl)c2ccccc12` [Lonidamine], the “growth inhibition” value amounted to 0.0325 in experiment [1] (10 nM, time (day): 3); 0.0863 in experiment [1] (10 nM, time (day): 4); 0.132 in experiment [1] (10 nM, time (day): 5); 0.173 in experiment [1] (10 nM, time (day): 6); 0.0882 in experiment [1] (1000 nM, time (day): 3); 0.147 in experiment [1] (1000 nM, time (day): 4). Also, the “growth inhibition” value in experiment [1] (1000 nM, time (day): 5) amounted to 0.167; in experiment [1] (1000 nM, time (day): 6) it was 0.244.
Take `C[C@]12CCC(=O)C(O)=C1CC[C@@H]1[C@@H]2CC[C@]2(C)C(=O)CC[C@@H]12` [Formestane]: the “growth inhibition” value in experiment [1] (10 nM, time (day): 3) was -0.06; in experiment [1] (10 nM, time (day): 4), -0.00612; in experiment [1] (10 nM, time (day): 5), 0.0406; in experiment [1] (10 nM, time (day): 6) it was 0.141; in experiment [1] (1000 nM, time (day): 3), -0.0681; in experiment [1] (1000 nM, time (day): 4), -0.018. In addition, the “growth inhibition” value in experiment [1] (1000 nM, time (day): 5) was 0.0247; in experiment [1] (1000 nM, time (day): 6), 0.18.
With `CC1=C2C[C@H]3[C@@H](CC=C4C[C@@H](O)CC[C@@]43C)[C@@H]2CC[C@]12O[C@@H]1C[C@H](C)CN[C@H]1[C@H]2C` [Cyclopamine], the “growth inhibition” value in experiment [1] (10 nM, time (day): 3) is 0.0717; in experiment [1] (10 nM, time (day): 4), 0.0954; in experiment [1] (10 nM, time (day): 5), 0.107; in experiment [1] (10 nM, time (day): 6), 0.127; in experiment [1] (1000 nM, time (day): 3), -0.0532; in experiment [1] (1000 nM, time (day): 4), 0.0394. Further, the “growth inhibition” value amounted to 0.0391 in experiment [1] (1000 nM, time (day): 5) and 0.0669 in experiment [1] (1000 nM, time (day): 6).
With `Cc1cc2c(C(C)C)c(O)c(O)c(C=O)c2c(O)c1-c1c(C)cc2c(C(C)C)c(O)c(O)c(C=O)c2c1O` [Gossypol], the “growth inhibition” value in experiment [1] (10 nM, time (day): 3) is -0.115; in experiment [1] (10 nM, time (day): 4), -0.0678; in experiment [1] (10 nM, time (day): 5), -0.0445; in experiment [1] (10 nM, time (day): 6), 0.0445; in experiment [1] (1000 nM, time (day): 3), -0.0917; in experiment [1] (1000 nM, time (day): 4), -0.0427. Moreover, the “growth inhibition” value in experiment [1] (1000 nM, time (day): 5) was -0.011; in experiment [1] (1000 nM, time (day): 6) it was 0.0745.
With `C=C1C[C@@H]2[C@H](CC[C@]3(C)C(=O)CC[C@@H]23)[C@@]2(C)C=CC(=O)C=C12` [Exemestane], the “growth inhibition” value was 0.052 in experiment [1] (10 nM, time (day): 3); 0.106 in experiment [1] (10 nM, time (day): 4); 0.138 in experiment [1] (10 nM, time (day): 5); 0.169 in experiment [1] (10 nM, time (day): 6); -0.0113 in experiment [1] (1000 nM, time (day): 3); 0.0549 in experiment [1] (1000 nM, time (day): 4). Also, the “growth inhibition” value in experiment [1] (1000 nM, time (day): 5) came out at 0.0989; in experiment [1] (1000 nM, time (day): 6) it was 0.179.
